PubChem BioAssay AID1159580 (chemical genetic matrix, 2015)
In all, about 5,500 compounds went through this assay and about 2,000 (36%) were called active. Roughly 18% stayed inconclusive and do not appear here. Cut-off read from the data, not from the text of the source: active = normalized growth mostly below about 0.91 (no sharp cut-off); inconclusive = no clear call, values can overlap the other calls; inactive = mostly above about 0.92. The list shows a part of the results.

Assay: chemical genetic growth profiling, strain panel (AID 1159580);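 note: tested at 20 µM; growth read once vehicle control cultures reached saturation at 30 °C; 1 = growth at the plate median or of vehicle wells; lower values mean less growth of the strain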
Settings: S. cerevisiae deletion strains, growth OD

Measured: normalized growth

O=c1cc(-c2ccc(O)c(O)c2)oc2cc(O)cc(O)c12
inactive: locus YAL040C, strain CLN3, hits give low values 1.02 | locus YCL061C, strain MRC1 (second series), hits give low values 0.989 | locus YDR150W, strain NUM1, hits give low values 0.964 | locus YDR363W, strain ESC2, hits give low values 1.02 | locus YER002W, strain NOP16, hits give low values 1.01 | locus YGR078C, strain PAC10, hits give low values 0.989 | locus YJR075W, strain HOC1, hits give low values 0.984 | locus YMR263W, strain SAP30, hits give low values 1 | locus YNL175C, strain NOP13, hits give low values 1.01 | locus YNL197C, strain WHI3, hits give low values 1.02 | locus YNL224C, strain SQS1, hits give low values 1.03 | locus YOR083W, strain WHI5 (second series), hits give low values 0.966 | locus YPL241C, strain CIN2, hits give low values 0.997
